This is a sample that favours compounds with a hit; in the whole collection about 31% have one here.
CYP2C9 activ: human CYP2C9 activators, primary screen, biochemical, luminescence; activation factor at 5 µM; recombinant CYP2C9, luciferin-H conversion; hits give high values; factor 1 = untreated enzyme, 0 = blocked; AID 1024, 2008; 1.4% of 96,000 active;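 active = activation factor of 2 or more for CYP2C9 at a 5 µM dose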;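 also: 0 = sulfaphenazole-blocked wells and 1 = vehicle-only wells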
CYP2C19 act: human CYP2C19 activators, primary screen, biochemical, luminescence | Cytochrome P450 2C19 (Homo sapiens), P33261 | recombinant CYP2C19, luciferin-H EGE luminescence; hits give high values; 0 = fully inhibited enzyme, 1 = untreated enzyme | activation factor at 5 µM | 96,000 tested, under 10 active | AID 1025, 2008;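 active = activation factor of at least 2 at 5 µM in the primary screen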;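 also: 0 = wells with 2.5 mM tranylcypromine and 1 = vehicle-only wells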
Target sequence (P33261 whole entry, looked up): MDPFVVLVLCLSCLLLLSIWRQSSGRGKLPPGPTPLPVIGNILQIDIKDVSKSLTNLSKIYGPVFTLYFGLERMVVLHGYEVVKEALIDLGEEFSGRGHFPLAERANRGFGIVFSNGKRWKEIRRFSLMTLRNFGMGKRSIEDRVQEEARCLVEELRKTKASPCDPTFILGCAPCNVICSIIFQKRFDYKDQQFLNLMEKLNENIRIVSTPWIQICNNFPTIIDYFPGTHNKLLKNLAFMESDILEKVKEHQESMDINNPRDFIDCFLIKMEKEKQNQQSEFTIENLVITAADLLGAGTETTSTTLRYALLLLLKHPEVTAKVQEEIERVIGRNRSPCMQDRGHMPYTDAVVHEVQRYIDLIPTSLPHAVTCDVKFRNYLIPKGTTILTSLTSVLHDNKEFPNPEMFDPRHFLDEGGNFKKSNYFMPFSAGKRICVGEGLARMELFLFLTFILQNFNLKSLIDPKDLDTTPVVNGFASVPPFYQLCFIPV
CYP2C9 inh: blockers of cytochrome P450 2C9 activity – biochemical, luminescence, ADME assay, primary screen; 20% of 96,000 active; CYP2C9 Supersomes, luciferin-H conversion; inhibition, % at 5 µM;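 active = blocking of liver enzyme CYP2C9 beyond about 50% at 5 µM, limit read from the data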
CYP2C19 inhib: blockers of cytochrome P450 2C19 activity – biochemical, luminescence, ADME assay, primary screen. P33261. CYP2C19 Supersomes, luciferin-H EGE luminescence, 30 min. inhibition, % at 5 µM. 21% of 96,000 active;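 active = CYP2C19 inhibition above a set limit at 5 µM in the primary screen, cut at about 50% in these data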;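 also: plate controls were negative control wells for no effect and 2.5 mM tranylcypromine positive control for full effect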
* marks the source's active call; other numbers are inactive results.

`Cc1ccc(C(=O)CN2/C(=C(\O)c3ccccc3)C(=O)c3ccccc3S2(=O)=O)c(C)c1` gave CYP2C9 activ 0.3, CYP2C19 act 0.8, CYP2C9 inh 69* and CYP2C19 inhib 20.
O=C1NCCCC1C(=O)N1CCN(C(=O)C2CCCNC2=O)CC1 (stereo not given) was read as CYP2C9 activ 1.1, CYP2C19 act 1.2, CYP2C9 inh -10 and CYP2C19 inhib -17.
`CCOC(=O)N1CCN(S(=O)(=O)c2ccc(C)cc2)C1c1ccc(OC)cc1` (stereo not given) gave CYP2C9 activ 1.2, CYP2C19 act 0.3, CYP2C9 inh -16 and CYP2C19 inhib 74*.
For C=CCNC(=O)NS(=O)(=O)c1ccc(C)cc1 the results were CYP2C9 activ 1, CYP2C19 act 0.9, CYP2C9 inh 0 and CYP2C19 inhib 6.
`Cc1nc(NC(=O)c2ccccc2)sc1-c1csc(NCCc2ccccc2)n1` gave CYP2C9 activ 0.2, CYP2C19 act 0.5, CYP2C9 inh 78* and CYP2C19 inhib 48.
For O=C1c2ccccc2S(=O)(=O)N1CCOc1ccc(F)cc1 the results were CYP2C9 activ 0.4, CYP2C19 act 0, CYP2C9 inh 63* and CYP2C19 inhib 99*.
CC(=O)NC(NC(=S)Nc1ccc(N=Nc2ccccc2)cc1)C(Cl)(Cl)Cl (stereo not given) was read as CYP2C9 activ 0.7, CYP2C19 act 0.7, CYP2C9 inh 27 and CYP2C19 inhib 27.
For COc1ccc(N2CSC3=C(C#N)C(c4cccs4)CC(=O)N3C2)cc1 (stereo not given) the results were CYP2C9 activ 0.7, CYP2C19 act 0.9, CYP2C9 inh 32 and CYP2C19 inhib 13.
`O=C1CC(c2ccco2)CC(O)=C1C=Nc1cc(Cl)ccc1O` (stereo not given) gave CYP2C9 activ 0.3, CYP2C19 act 0.6, CYP2C9 inh 73* and CYP2C19 inhib 38.
`COc1cccc(OCCCOc2ccccc2C(C)C)c1` gave CYP2C9 activ 0.9, CYP2C19 act 1, CYP2C9 inh 6 and CYP2C19 inhib -3.
For COc1cccc2cc(C(=O)N3CCN(C45CC6CC(CC(C6)C4)C5)CC3)c(=O)oc12 the results were CYP2C9 activ 0.4, CYP2C19 act 0.9, CYP2C9 inh 56* and CYP2C19 inhib 14.
For O=C1C2CCCN2C(c2cccs2)N1c1ccc(Cl)cc1 (stereo not given) the results were CYP2C9 activ 0.8, CYP2C19 act 0.8, CYP2C9 inh 18 and CYP2C19 inhib 22.
CC(=O)c1cccc(N(C(=O)c2ccccn2)C(C(=O)NC2CCCCC2)c2cccs2)c1 (stereo not given) was read as CYP2C9 activ 0.9, CYP2C19 act 1, CYP2C9 inh 8 and CYP2C19 inhib -1.
`CCc1cc2c(N3CCCCC3)ncnc2s1` gave CYP2C9 activ 0.3, CYP2C19 act 0.1, CYP2C9 inh 65* and CYP2C19 inhib 87*.
O=C(O)c1cccc(S(=O)(=O)Nc2ccc3oc(=O)sc3c2)c1 was read as CYP2C9 activ 0.9, CYP2C19 act 1, CYP2C9 inh 12 and CYP2C19 inhib 2.
`Cc1cc(C)n(CC(=O)n2c3ccccc3c3ccccc32)n1` gave CYP2C9 activ 0.8, CYP2C19 act 0.7, CYP2C9 inh 17 and CYP2C19 inhib 30.
For COc1cc(NS(=O)(=O)c2ccc(NS(=O)(=O)c3ccccc3)cc2)nc(OC)n1 the results were CYP2C9 activ 0.2, CYP2C19 act 1, CYP2C9 inh 78* and CYP2C19 inhib 5.
Cc1nnc(SCc2ccc(Cl)cc2)n1CC1CCCO1 (stereo not given) was read as CYP2C9 activ 1, CYP2C19 act 0.6, CYP2C9 inh -2 and CYP2C19 inhib 36.
O=C(COC(=O)CCc1ccccc1)Nc1ncc(Cl)cc1Cl was read as CYP2C9 activ 0.8, CYP2C19 act 0.5, CYP2C9 inh 21 and CYP2C19 inhib 54*.
Screening Cc1cccc(N2CCN(C(=O)CCn3c(=S)[nH]c4cc5c(cc4c3=O)OCO5)CC2C)c1 (stereo not given) returned CYP2C9 activ 0.5, CYP2C19 act 0.5, CYP2C9 inh 53* and CYP2C19 inhib 48.
For CC(=O)c1cccc(NS(=O)(=O)c2cc(OCC(N)=O)c(C)cc2Cl)c1 the results were CYP2C9 activ 0.7, CYP2C19 act 0.9, CYP2C9 inh 28 and CYP2C19 inhib 13.
Cc1c(Cl)cccc1N1C(=O)C2ON(c3ccccc3)C(c3cccnc3)C2C1=O (stereo not given) was read as CYP2C9 activ 0.6, CYP2C19 act 0.4, CYP2C9 inh 42 and CYP2C19 inhib 56*.
Screening Cc1ccc2c(c1)N(CCC(=O)NCc1ccccn1)C(=O)CO2 returned CYP2C9 activ 1.1, CYP2C19 act 0.4, CYP2C9 inh -14 and CYP2C19 inhib 55*.
`COc1ccc2[nH]c(C)c(CN3CCCCC3)c(=O)c2c1` gave CYP2C9 activ 1.1, CYP2C19 act 1.1, CYP2C9 inh -12 and CYP2C19 inhib -12.
For O=C(Nc1cccc(OC(F)(F)F)c1)c1ccc(Br)o1 the results were CYP2C9 activ 0.8, CYP2C19 act 0.1, CYP2C9 inh 16 and CYP2C19 inhib 89*.
COc1ccc(CC(=O)NC(C)c2nnc(SCCOc3ccc(OC)cc3)n2C)cc1 (stereo not given) was read as CYP2C9 activ 0.7, CYP2C19 act 1, CYP2C9 inh 29 and CYP2C19 inhib 5.
`COc1ccc(-c2cc(C(=O)NCC(C)C)no2)cc1` gave CYP2C9 activ 1, CYP2C19 act 1, CYP2C9 inh 4 and CYP2C19 inhib -3.
Screening O=C(Nc1ccc2c(c1)OCCO2)c1ccc(S(=O)(=O)N2CCCCC2)cc1 returned CYP2C9 activ 0.3, CYP2C19 act 0.7, CYP2C9 inh 70* and CYP2C19 inhib 29.
CSc1nc2sc3c(c2c2nnnn12)CCC3 was read as CYP2C9 activ 0.9, CYP2C19 act 0.4, CYP2C9 inh 11 and CYP2C19 inhib 62*.
`O=C(COc1ccc(Cl)cc1Cl)NCc1ccncc1` gave CYP2C9 activ 0, CYP2C19 act 0, CYP2C9 inh 95* and CYP2C19 inhib 100*.
Screening Cc1c(C)[n+](=O)c2c(n1[O-])CCCCC2 returned CYP2C9 activ 0.9, CYP2C19 act 1, CYP2C9 inh 12 and CYP2C19 inhib -4.
Screening Cc1ccc(Nc2cc(-n3nc(C)cc3C)ncn2)c(C)c1 returned CYP2C9 activ 0.7, CYP2C19 act 0.5, CYP2C9 inh 27 and CYP2C19 inhib 54*.
Screening COC(=O)[C@@H](NC(=O)Nc1cccc(OC)c1)C(C)C returned CYP2C9 activ 1.1, CYP2C19 act 1.1, CYP2C9 inh -6 and CYP2C19 inhib -8.
`Cc1ccc(C)c(OCC(=O)Nc2ccc3c(c2)OCO3)c1C` gave CYP2C9 activ 2.9*, CYP2C19 act 0.9, CYP2C9 inh -191 and CYP2C19 inhib 6.
For CS(=O)(=O)N1CCc2cc(S(=O)(=O)Nc3ccc4oc5c(c4c3)CCCC5)ccc21 the results were CYP2C9 activ 0.1, CYP2C19 act 0, CYP2C9 inh 93* and CYP2C19 inhib 96*.
